PubChem BioAssay (Tox21)
Records with an inconclusive call do not appear. Calls of active or inactive are those of the source. Unless noted, the call rests on the fitted dose curve; in most records, active means well fitted curve in the direction sought with a large enough effect in the repeat runs; inconclusive means weak or mixed curves; inactive means no such curve, though single readings can be large; an effect the other way counts as inactive or inconclusive.

Key:
[1] = qHTS assay to identify small molecule antagonists of the retinoid acid receptor (RAR) signaling pathway - cell viability counter screen (AID 1159551); further: nearly all actives have a fitted effect of over 35% in size
Outline: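 In this counter screen, the RARE-luciferase line C3RL4 was exposed for 6 h at 37 C and 5% CO2 to compounds with retinol at 1 uM final. Cellular ATP, read by luminescence, served as the viability measure.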

[2] = qHTS assay to identify small molecule antagonists of the retinoic acid receptor (RAR) signaling pathway (AID 1159552; further: nearly all actives have a fitted effect of over 50% in size; further: potency means the concentration at half of the fitted maximal effect)
Outline: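 Cells of the C3RL4 line were seeded, incubated overnight, then dosed with compounds in DMSO followed immediately by retinol (1 uM final). Six hours later luciferase detection reagent went in; signal was measured after 30 min at RT.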

[3] = qHTS assay to identify small molecule agonists of the retinoic acid receptor (RAR) signaling pathway (AID 1159553); further: potency means the concentration at half of the fitted maximal effect
Outline: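 In this cell-based screen, 1,000 C3RL4 cells per well were cultured overnight, dosed with test chemicals in DMSO for 6 hr, and assessed for RARE luciferase luminescence.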

[4] = qHTS assay to identify small molecule antagonists of the estrogen related receptor (ERR) signaling pathway from Tox21 library - cell viability counter screen (AID 1224834); further: nearly all actives have a fitted effect of over 30% in size; further: potency means the concentration at half of the fitted maximal effect
Outline: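 Counter screen run in ERR cells (2,000 cells/well): cells pre-incubated 6 h, then treated with compounds for 17.5 h at 37 C. Fluorescence was read 30 min after CellTiter-Fluor addition.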

[5] = target: Luciferin 4-monooxygenase (Photinus pyralis) (UniProt P08659); experiment: qHTS assay to identify small molecule inhibitors of firefly luciferase (AID 1224835); further: nearly all actives have a fitted effect of over 25% in size; further: potency means the concentration at half of the fitted maximal effect
Luciferin 4-monooxygenase (Photinus pyralis), sequence (P08659 whole entry, looked up): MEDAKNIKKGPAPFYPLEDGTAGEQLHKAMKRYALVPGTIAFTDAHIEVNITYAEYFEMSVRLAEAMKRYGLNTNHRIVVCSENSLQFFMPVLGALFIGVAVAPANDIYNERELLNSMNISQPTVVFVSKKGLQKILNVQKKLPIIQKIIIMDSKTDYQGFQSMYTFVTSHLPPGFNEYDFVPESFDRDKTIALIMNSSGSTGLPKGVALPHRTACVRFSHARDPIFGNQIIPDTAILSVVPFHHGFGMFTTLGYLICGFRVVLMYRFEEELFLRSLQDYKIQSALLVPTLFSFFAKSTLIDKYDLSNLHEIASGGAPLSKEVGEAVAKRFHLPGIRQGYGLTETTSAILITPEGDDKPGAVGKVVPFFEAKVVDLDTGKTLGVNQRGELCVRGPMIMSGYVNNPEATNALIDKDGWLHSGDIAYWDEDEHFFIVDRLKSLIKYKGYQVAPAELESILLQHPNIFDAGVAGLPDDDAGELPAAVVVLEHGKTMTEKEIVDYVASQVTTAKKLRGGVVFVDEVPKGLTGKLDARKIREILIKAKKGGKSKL
Outline: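 Biochemical qHTS: compounds run as interplate titrations against purified firefly enzyme, with D-luciferin and ATP each at its KM concentration. Light output recorded by CCD imaging.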

[6] = qHTS assay to identify small molecule antagonists of the constitutive androstane receptor (CAR) signaling pathway - cell viability counter screen (AID 1224837); further: nearly all actives have a fitted effect of over 45% in size; further: potency means the concentration at half of the fitted maximal effect
Outline: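 CITCO at 50 nM final was added alongside compounds (15 concentrations) to double-stable hCAR/CYP2B6-2.2kb HepG2 cells. Following 23 hr at 37 C, cell viability was quantified by CellTiter-Fluor fluorescence intensity.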

[7] = qHTS assay to identify small molecule antagonists of the estrogen related receptor signaling pathway with the pleiotropic PPARgamma coactivator (PGC) from Tox21 10K library - cell viability counter screen (AID 1224840; active means well fitted cell-killing curve with a large enough effect in the repeat runs, not every such curve was filed as active; further: nearly all actives have a fitted effect of over 40% in size; further: potency means the concentration at half of the fitted maximal effect)
Outline: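 Readout: fluorescence intensity from CellTiter-Fluor after 30 min at 37 C/5% CO2. Preceded by 17.5 h treatment of PGC/ERR cells with DMSO-dissolved compounds, added 6 h post-seeding.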

[8] = qHTS assay to identify small molecule antagonists of the estrogen related receptor signaling pathway with the pleiotropic PPARgamma coactivator (PGC) from Tox21 10K library (AID 1224841; call rule not given here; further: actives are mostly falling curves and most rising ones were filed inactive; nearly all actives have a fitted effect of over 50% in size; further: potency means the concentration at half of the fitted maximal effect)
Outline: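 One-Glo luminescence, measured after half an hour at room temperature, quantified reporter output of PGC/ERR cells. These had been plated at 2,000 per well, incubated 6 h, dosed with compounds in DMSO, then kept 18 h at 37 C.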

[9] = qHTS assay to identify small molecule agonists of the constitutive androstane receptor (CAR) signaling pathway - cell viability counter screen (AID 1224836); further: series mostly up to about 92 µM; nearly all actives have a fitted effect of over 45% in size
Outline: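 HepG2-CYP2B6-hCAR, 2500 cells/well, 4 h pre-incubation; cpd 15 conc + PK11195 0.75 uM final; 23 h, 37 C/5% CO2; CellTiter-Fluor, fluorescence.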

[10] = target: Nuclear receptor subfamily 1 group I member 3 (Homo sapiens) (UniProt Q14994); experiment: qHTS assay to identify small molecule antagonists of the constitutive androstane receptor (CAR) signaling pathway (AID 1224838); further: nearly all actives have a fitted effect of over 40% in size
Nuclear receptor subfamily 1 group I member 3 (Homo sapiens), sequence (Q14994 whole entry, looked up): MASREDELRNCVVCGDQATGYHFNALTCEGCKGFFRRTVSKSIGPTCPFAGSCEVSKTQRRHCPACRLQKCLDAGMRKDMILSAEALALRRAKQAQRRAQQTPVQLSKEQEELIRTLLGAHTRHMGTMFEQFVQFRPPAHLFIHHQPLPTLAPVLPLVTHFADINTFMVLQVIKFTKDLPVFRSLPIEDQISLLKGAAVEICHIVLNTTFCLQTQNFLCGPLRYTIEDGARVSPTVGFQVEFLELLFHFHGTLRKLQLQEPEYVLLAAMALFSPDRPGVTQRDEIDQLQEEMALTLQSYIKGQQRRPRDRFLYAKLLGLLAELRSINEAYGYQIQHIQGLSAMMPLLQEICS
Outline: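 Inhibition of CITCO-driven (50 nM final) CYP2B6 reporter expression is measured in HepG2 cells stably carrying hCAR. Fifteen compound concentrations are applied for 24 h at 37 C, followed by luciferase luminescence.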

[11] = target: Nuclear receptor subfamily 1 group I member 3 (Homo sapiens) (UniProt Q14994); experiment: qHTS assay to identify small molecule agonists of the constitutive androstane receptor (CAR) signaling pathway (AID 1224839); further: nearly all actives have a fitted effect of over 15% in size; further: potency means the concentration at half of the fitted maximal effect
Outline: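 HepG2-CYP2B6-hCAR cells, 2500/well, 4 h pre-incubation; compounds 15 conc.; PK11195 0.75 uM final; 24 h, 37 C/5% CO2; ONE-Glo luciferase read.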

[12] = qHTS assay to identify small molecule agonists of the estrogen related receptor signaling pathway with the pleiotropic PPARgamma coactivator (PGC) from Tox21 10K library (AID 1224842); further: nearly all actives have a fitted effect of over 15% in size; further: potency means the concentration at half of the fitted maximal effect
Outline: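 PGC/ERR reporter cell line, 2,000 cells per well, incubated 6 h at 37 C before 23 nL compound in DMSO was added. After 18 h at 37 C, One-Glo luminescence read following 30 min at room temperature.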

[13] = qHTS assay to identify small molecule agonists of the RXR signaling pathway - cell viability counter screen (AID 1159529); further: nearly all actives have a fitted effect of over 50% in size; further: potency means the concentration at half of the fitted maximal effect
Outline: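 HEK 293T RXRa-bla cells, 2% CS-FBS; 5 h settle; cpd 16 h 37 C, 5% CO2; CellTiter-Glo 30 min RT, luminescence. Tetraoctyl ammonium bromide as positive control.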

[14] = qHTS assay to identify small molecule antagonists of the estrogen related receptor (ERR) signaling pathway - cell viability counter screen (AID 1224818); further: series mostly up to about 46 µM
Outline: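 Viability of ERR cells, CellTiter-Fluor fluorescence; 17.5 h compound exposure at 37 C, DMSO vehicle; 30 min reagent incubation at 37 C/5% CO2.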

[15] = qHTS assay to identify small molecule antagonists of the estrogen related receptor (ERR) signaling pathway (AID 1224819; further: nearly all actives have a fitted effect of over 50% in size; further: potency means the concentration at half of the fitted maximal effect)
Outline: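 Seed ERR cells 2,000/well; rest 6 h at 37 C/5% CO2; pin compounds in DMSO; incubate 18 h at 37 C; add One-Glo; wait 30 min at room temperature; measure luminescence.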

[16] = qHTS assay to identify small molecule agonists of the estrogen related receptor (ERR) signaling pathway (AID 1224820)
Outline: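 Following a 6 h settling period, 2,000 ERR cells per well receive DMSO-dissolved compounds by pin tool and incubate 18 h at 37 C; agonist activity is scored from One-Glo luminescence read 30 min post-addition.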

[17] = tested on: estrogen-related receptor alpha (ERRalpha) with PGC-1alpha coactivator, human; experiment: qHTS assay to identify small molecule antagonists of the estrogen related receptor signaling pathway with the pleiotropic PPARgamma coactivator (PGC) (AID 1224821; calls by dose curve)
Outline: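 Screening used NTP's PGC/ERR cells, dosed via pin tool with compound in DMSO alongside positive and negative controls. After 18 h at 37 C, One-Glo reagent sat 30 min at room temperature before luminescence detection.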

[18] = qHTS assay to identify small molecule agonists of the estrogen related receptor signaling pathway with the pleiotropic PPARgamma coactivator (PGC) (AID 1224823)
Outline: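 In this quantitative high-throughput screen, an 18 h, 37 C treatment of PGC/ERR cells with compounds in DMSO preceded a One-Glo luminescence read taken after 30 min at room temperature.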

[19] = qHTS assay to identify small molecule antagonists of the estrogen related receptor signaling pathway with the pleiotropic PPARgamma coactivator (PGC) cell viability counter screen (AID 1224822; further: series mostly up to about 46 µM)
Outline: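 17.5 h compound treatment of PGC/ERR cells at 37 C; readout CellTiter-Fluor fluorescence; run alongside the PGC/ERR antagonist screen to flag cytotoxic compounds.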

Measured: Potency

CC(C)(C)CC(C)(C)c1ccc(OCCO)cc1
active: [4] 48.3 µM | [6] 43 µM | [7] 54.2 µM | [8] 19.2 µM
inactive: [1] | [2] | [3] | [5]

CC1=C(/C=C/C(C)=C\C=C\C(C)=C\C(=O)O)C(C)(C)CCC1
inactive: [1] | [2] | [9] | [10]
active: [3] 0.0686 µM | [4] 54.5 µM | [5] 39.9 µM | [11] 24.3 µM

O=C(Nc1ccccc1)Nc1ccccc1
inactive: [1] | [2] | [4] | [9] | [6] | [10] | [7] | [8]
active: [3] 2.18 µM | [5] 6.36 µM | [11] 4.88 µM | [12] 10.9 µM

CCCCCC=CCC=CCCCCCCCC(=O)OCC
inactive: [1] | [4] | [9] | [6] | [10] | [11] | [7]

COC(=O)CC(=O)C(C)(C)C
inactive: [4] | [5] | [9] | [6] | [7]

CC1C2CC(CC2C2CCCC(O)C2)C1(C)C (stereo not given)
active: [13] 38.9 µM
inactive: [5] | [9] | [6]

Cc1occc1C(=O)Nc1ccc(C(=O)N2CCC(F)(F)/C(=C\C(=O)N3CCC(N4CCCCC4)CC3)c3ccccc32)cc1
inactive: [1] | [2] | [3] | [9] | [6] | [10] | [11]

NC(=O)N(O)[C@@H]1COc2cc(OCc3ccccc3)ccc21
inactive: [1] | [9] | [6] | [10]
active: [5] 1.12 µM | [11] 0.193 µM

C=CCNc1nc(NCC=C)nc(N2CCN(C(c3ccc(F)cc3)c3ccc(F)cc3)CC2)n1
inactive: [1] | [2] | [4] | [5] | [9] | [6] | [10] | [11] | [7]

COc1cc2c(cc1OC)-c1cc(=Nc3c(C)cc(C)cc3C)n(C)c(=O)n1CC2
active: [15] 17.4 µM | [12] 13.3 µM
not listed: [3] | [4] | [11] | [13] | [19]
inactive: all other assays above

CCOC(=O)CC(=O)C(=O)OCC
inactive: [2] | [3] | [5] | [11] | [7]
active: [8] 54.5 µM

CN(C(=O)C(Cl)Cl)c1ccc(OC(=O)c2ccco2)cc1
inactive: [13] | [4] | [9] | [10] | [11] | [7]

CC(Cl)C(Cl)Cl (stereo not given)
inactive: [13] | [4] | [9] | [6] | [7]

CCOC(=O)c1ccccc1C
inactive: [2] | [4] | [5] | [9] | [6] | [10] | [11] | [7]

CC(=O)[C@H]1CC[C@H]2[C@@H]3C=CC4=CC(=O)CC[C@@]4(C)[C@@H]3CC[C@]12C
inactive: [1] | [2] | [3] | [5] | [9] | [11]

CCOC(=O)/C=C/C(=O)O
inactive: [1] | [4] | [5] | [9] | [6] | [10] | [7]

c1cc[c]([Bi]([c]2ccccc2)[c]2ccccc2)cc1
inactive: [5] | [9] | [6] | [10] | [7]

CNCCCC1c2ccccc2C=Cc2ccccc21
active: [2] 23.7 µM | [4] 29.8 µM
inactive: [1] | [14] | [15] | [16] | [17] | [5] | [8]

C(=C\c1ccccc1)/CN1CCN(C(c2ccccc2)c2ccccc2)CC1
inactive: [14] | [19] | [4] | [9] | [6] | [10] | [11] | [7]

C/C=C/C=C/CCCCCCCO
inactive: [13] | [9] | [6]

CSc1ccc(Oc2ccc(S(N)(=O)=O)cc2CN(C)C)cc1C
inactive: [4] | [9] | [6] | [10] | [11] | [7] | [8]

NC(=O)Cn1c(=O)cc(CCN2CCN(c3nccc4sccc34)CC2)c2ccc(F)cc21
active: [4] 48.6 µM | [5] 44.8 µM | [8] 61.1 µM
inactive: [1] | [12]
